Experimental findings from the supplement of paper PMC6555819 are described below.

The subject of the test is VDR:RXRa (NR concentration 270 nM, RXRa partner concentration 90 nM). Kind of test: PBM binding z-score (relative to random genomic background probes); higher = stronger binding; sequences stand for … in GC…GCGATTGACAGCGTAGAATGAAGG
The protocol:
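Protein-binding microarray (Agilent 4x180K custom design, double-stranded 60-nt probes: 5' GC cap, 34-nt variable region, 24-nt constant primer region; full probe sequence given). Purified or IVT nuclear receptor:RXRα heterodimers (3:1 NR:RXRα, mostly 270:90 nM) or homodimers were incubated for 1 h in PBS with 2% milk and no ligand, then detected with Alexa488 antibodies. Fluorescence from o1-orientation probes (~5 replicates averaged) was converted to z-scores against 500 random hg19 background probes. Variable regions are seed direct-repeat (DR0–DR5) sites, all their single-nucleotide variants and half-site ablations.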
AGACAAAGTTCATCTAGGTAACGTAAGATATGCT: the PBM binding z-score is 5.16.

ACTCGGAGGACAAAGGTCAGAGCGACGCCAGTGA: the PBM binding z-score was determined as 3.47.

Sequence CCTACTGGGCCAATCAGAGGTCATTGATCATATG had a PBM binding z-score of 4.12.

TCTTGTAGATCAATAGAGGTTAAGAGAGTGCGCT: the PBM binding z-score came out at 2.79.

Take TGAATGAGGTTATAAGATCAGAGAACGTTGCAAA: the PBM binding z-score was found to be 0.965.

In the case of TTACCAAGGTGAAAGGTCTTTGATGCACGCCTTG, the PBM binding z-score came to 0.479.

As to TCTTGTAGATCAAGCAGGTTAAGAGAGCCTGAGT, the PBM binding z-score was determined as 0.331.

Turning to ACTCAGAGGACAAAGGTCAGAGCTACGCCAGTGA, the PBM binding z-score was 3.62.

CCAGACAGGTGAAAGGTAACTCAGTCTGGTACGC gave a PBM binding z-score of 0.989.

AGAACGAGGGCACGCTGAGTTGATAACAGAGTAG displayed a PBM binding z-score of 2.06.

Take TCATATAGGTAAACACGTGAAAGTCCGTAAGTTA: the PBM binding z-score worked out at 0.885.

The sequence CCAGCCAGGTGAGAAGGTAACTCAGCCTCGATTA yielded a PBM binding z-score of -0.314.

The sequence TCATATAGGTAAACAGGAGAAAGTCCGTAAGTTA showed a PBM binding z-score of 0.716.

In the case of TCCTATAGGTAAAAGGTGAAAGTCGGTGTGGTAA, the PBM binding z-score was 1.17.

Take CCTTACGGGTCACTCCAGGTTATAGCTTCGGAGT: the PBM binding z-score was determined as 3.95.

In turn, CAAACTAGGTCACGGTCAAAGTCGGTTTGTGCCA registered a PBM binding z-score of 3.33.

CCTACTGGGCCATTCGGAGGTCATTGATCATATG displayed a PBM binding z-score of 3.03.

TGTCAAAGTGCAAAGGTAACGTAAGTATCCACAC came in with a PBM binding z-score of 1.59.

As for AGAATGAGGTTATTAAGATGAGGGAATTGCGGTC, the PBM binding z-score was 1.15.

Take CCAGACAAGTGAGAAGGTAACTCAGCCTCGATTA: the PBM binding z-score was 0.143.

With CCTACTGGGCCATCAGGTCATTTATATCAACGTT, the PBM binding z-score is 1.65.

Sequence AATACAGGGTCAGTAGGCCAGAGTAGGTACGAAT yielded a PBM binding z-score of 2.65.

In turn, ACAGATAGGTGATGAAGGTAACTCAGGCTATCAT returned a PBM binding z-score of 0.219.

Turning to CAAACTGGGTCAAGGTCAAAGTCGGTTTGTGCCA, the PBM binding z-score came to 5.18.

In the case of TCTTGTAGATCAATAGAGGTTATGAAAGTGCGCT, the PBM binding z-score came out at 1.92.

In turn, CCTTGGAGGACAACAGGAGGTCAGAGCTGCCAGA had a PBM binding z-score of 1.99.

Sequence TCTAGCAGGCAAGAGGGTCACTCAAGAGGTACGG registered a PBM binding z-score of 2.01.

In turn, GCTGCTAGGTCACGTTGGTCAGCTAACGGGTACG displayed a PBM binding z-score of 2.29.

Consider AATACAGGGTCACTAGTCCAGAGTAGGTACGAAT, for which the PBM binding z-score was determined as 4.05.

CGAACTAGGCCATCCAGGACAGTGAATACATTGA: the PBM binding z-score is 0.0871.

Sequence CAAACTAGGTCTCCGGAAGGTCAAAGTCCGCATG registered a PBM binding z-score of 3.06.

The sequence CCTACTGGGCCATGCAGAGGTCATTGATCATATG gave a PBM binding z-score of 3.86.

Take CGTCCAAGGTCAGCAGGTCAGTTAAAGCGACGTG: the PBM binding z-score worked out at 4.23.

On to GCGACTGGCGCATCAGCAGGTTACCATAACTTAA, for which the PBM binding z-score was -0.625.

CAAACTATGTCACCGGAAGGTCAAAGTCCGCATG showed a PBM binding z-score of 3.84.

In turn, ATCTCTAGGAAAGACTCAGTTCAGTGAAGAACGC came in with a PBM binding z-score of 0.436.

For the sequence AGCATGAGGTTATTAAGATCAGGGAATTGCGGTC, the PBM binding z-score was found to be 2.36.

As to CCGACTGGGTCAAGGTTACCATAACGCACAGCCA, the PBM binding z-score is 2.05.

Take ATCTCTAGGTAAAGATAGGTCAGTGAATGCAAAT: the PBM binding z-score is 1.13.

In turn, CTCGAAAGGTCGTGCTCAGGTGAGCATACCAAAC returned a PBM binding z-score of 3.27.
